Assay results published in PubChem BioAssay AID463173 (ICCB-Longwood Screening Facility, Harvard Medical School, 2010).
The whole screen tested about 52,000 compounds, of which about 4,300 (8.3%) were called active. For the sample, actives were picked, then their nearest neighbours and some compounds at random. Values without a mark were called inactive. Rule as the data show it: active = survival mostly below about 52% (no sharp cut-off); inactive = mostly above about 56%.

test system: DeltatarO mutant; assay: growth inhibition of S. aureus wild type versus tarO mutant, primary screen, teichoic acid synthesis inhibitors, RN4220, OD600 (AID 463173); conditions: OD600, 18 h, hits give low values, screened at 18.75 µg/mL (by protocol)

| Compound | survival |
| --- | --- |
| COc1ccc2[nH]c(C)c(CCNS(=O)(=O)c3cc(F)ccc3OC)c2c1 | 57% |
| CCCCCN1C(C(=O)c2ccccc2)=C(NC(=O)c2ccc(OC)cc2)c2ccccc2S1(=O)=O | 57% |
| COc1ccc(NC(=O)c2nc(SCc3ccccc3F)ncc2Cl)cc1 | 73% |
| CCN(CC)S(=O)(=O)c1ccc2c(c1)N(CC(=O)NCCCN1CCN(c3ccccc3F)CC1)C(=O)CO2 | 77% |
| COc1cc(-c2nc3cc(Cl)ccc3o2)cc(OC)c1OC | 87% |
| CCOC(=O)c1cc(S(=O)(=O)NCc2ccccc2)[nH]n1 | 124% |
| Cc1ccccc1C(=O)n1nc(-c2ccco2)nc1NCc1ccc(Cl)cc1 | 80% |
| COc1ccc(CNC(=O)c2cc(-c3ccc(OC)cc3)on2)cc1 | 210% |
| Cc1ccc(N2CCN(C(=O)c3nn(C)c4c3CS(=O)(=O)c3ccccc3-4)CC2C)cc1 (stereo unspecified) | 56% |
| COc1ccc(NC(=O)c2sc3nc4c(cc3c2N)CN(Cc2ccccc2)CC4)c(OC)c1 | 47% (active) |
| CCOC(=O)Cc1c(C)nc2cc(C)nn2c1C | 98% |
| COc1ccc(-c2cc(C(=O)NCc3ccc(C)cc3)c3cc(C(C)C)ccc3n2)cc1 | 76% |
| Cc1nc(SC(C)C(=O)Nc2ccccc2Cl)cc(-c2ccccc2)n1 (stereo unspecified) | 61% |
| CCC(C(=O)Nc1cc(C)ccc1C)n1c(=O)c(C(F)(F)F)nc2ccccc21 (stereo unspecified) | 102% |
| COc1ccc(CNS(=O)(=O)c2cnc(N)nc2)c(OC)c1 | 83% |
| Cc1ccc2c(c1)c1c3n2CCN(C(=O)c2ccc(C(F)(F)F)cc2)C3CCC1 (stereo unspecified) | 44% |
| CCOC(=O)CC(=O)CSc1nc2ccccc2c(=O)n1CCc1ccccc1 | 84% |
| CCc1ccccc1NC(=O)c1cc2sc(Cl)cc2n1CC | 77% |
| CCN1CCN(c2oc(-c3ccc(COc4ccccc4C)o3)nc2C#N)CC1 | 82% |
| Cc1ccc(C(=O)NCC(=O)OCc2cc(=O)n3ccsc3n2)cc1 | 74% |
| Cc1ccc(-c2ccc(CCC(=O)O)n2-c2ccc(C(N)=O)cc2)cc1 | 60% |
| O=C(COc1ccccc1Cl)Nc1cc(-c2ccccc2F)nn1-c1ccccc1 | 91% |

| Compound | survival |
| --- | --- |
| CCCCCn1c(CCNC(=O)c2cccc(C)c2)nc2ccccc21 | 32% (active) |
| CCOC(=O)C1CCCN(S(=O)(=O)c2ccc(OC)cc2)C1 (stereo unspecified) | 76% |
| O=C(NCc1ccc(Cl)cc1)c1cnc2sc(N3CCOCC3)nn2c1=O | 52% (active) |
| Cc1ccc(CSc2nc3ccncc3n2Cc2nc(-c3ccccc3C)oc2C)cc1 | -4% (active) |
| COCCCNC(=O)CSc1c2c(nc3ccc(Cl)cc13)CCCC2 | 68% |
| CCOc1ccc(CCNC(=O)c2sc3ncccc3c2-n2c(C)ccc2C)cc1 | 106% |
| O=C(NCC1CCCO1)Nc1c[nH]c2c(Cl)cccc2c1=O (stereo unspecified) | 97% |
| CCc1ccc(NCc2cc3ccc(OC)cc3n(CC(=O)Nc3c(C)cc(C)cc3C)c2=O)cc1 | 76% |
| O=C(Cn1c(=O)oc2cc(S(=O)(=O)N3CCCC3)ccc21)NCc1ccc(F)cc1 | 114% |
| CCN1CCN(CCCNC(=O)c2ccc3c(c2)sc2nc(-c4ccc(C)cc4)cn23)CC1 | 26% (active) |
| CCN(CC)CCOC(=O)c1ccc(NC(=O)c2cc3c(s2)-c2ccccc2OC3)cc1 | -7% (active) |
| COC(=O)c1cc2oc(C)cc2n1Cc1ccccc1Cl | -8% (active) |
| Cc1oc(-c2ccccc2F)nc1CSCC(=O)NCc1ccccc1 | 41% (active) |
| COc1ccc(OC)c(-c2noc(N3CCN(c4cccc(C(F)(F)F)c4)CC3)n2)c1 | 124% |
| COc1ccc(C)c2sc(NC(=O)c3ccc(S(=O)(=O)N4CCCC4)cc3)nc12 | 101% |
| COc1ccc(-c2noc(-c3ccc(NCc4ccco4)c([N+](=O)[O-])c3)n2)cc1 | 43% |
| COc1ccc(N(C)S(=O)(=O)c2ccc3c(c2)n(C)c(=O)c(=O)n3C)cc1 | 86% |
| Cc1ccc(-c2noc(-c3cccnc3NCc3ccco3)n2)cc1 | 65% |
| Cc1ccc(C)c(CN2C(=O)c3ccccc3Sc3ccc(C(=O)NC4CCCC4)cc32)c1 | 128% |
| Cc1ccc(Cn2c(CN3CCC(C(=O)NCC(C)c4ccccc4)CC3)cc3ccccc32)cc1 (stereo unspecified) | 113% |
| COc1ccc(NC(=O)Cn2c(CCC(=O)O)ccc2-c2ccccc2)cc1Cl | 61% |
| O=S(=O)(NCc1nc2cccnc2n1Cc1ccccc1Cl)c1ccc(F)c(Cl)c1 | 87% |

| Compound | survival |
| --- | --- |
| Cc1ccc(Cl)c2sc(NC(=O)c3ccc(S(=O)(=O)N4CCCC4)cc3)nc12 | 63% |
| CCCNC(=O)c1ccc(-n2c(-c3ccccc3)cc3c2CCCCC3)cc1 | 103% |
| C=CS(=O)(=O)c1ccc(Oc2ccc(S(=O)(=O)C=C)cc2)cc1 | 103% |
| COC(=O)c1c(NC(=O)c2cc3ccccc3c(=O)o2)sc2c1CCCC2 | 89% |
| COc1ccc(NC(=O)CCCn2c(=O)c3cccn3c3ccccc32)c(OC)c1 | 57% (active) |
| ON(Cn1nnc2ccccc21)Cn1nnc2ccccc21 | 102% |
| CCOc1ccccc1NC(=O)COc1cccc2c(=O)n(CCOC)ccc12 | 70% |
| Cc1ccc(CN2C(=O)CN(C3CCCCCC3)C(=O)C2c2ccc(F)cc2)cc1 (stereo unspecified) | 6% (active) |
| CCCCCCn1c(/C=C/c2ccccc2)nc2ccccc21 | 1% (active) |
| NC(=O)COc1cccc(-n2cnnn2)c1 | 63% |
| Cc1ccc(-c2nnc(SCc3ccccc3C)o2)cc1 | -5% (active) |
| COc1ccc(CCNC(=O)Cn2ncc3c(=O)oc4ccccc4c32)c(OC)c1 | 89% |
| CCOC(=O)/C=C(\C)Nc1cc(-c2ccc(Cl)cc2)[nH]n1 | 68% |
| O=C(c1cccs1)N1CCC(Cc2ccccc2)CC1 | 86% |
| CCCCOC(=O)c1ccc(NC(=O)c2ccc3c(c2)CCN3S(=O)(=O)c2ccccc2)cc1 | 57% |
| Cc1ccc(S(=O)(=O)CCC(=O)N2CCN(c3nc4c(C)c(Cl)ccc4s3)CC2)cc1 | 72% |
| COc1cccc(C2=C(C(C)=O)Sc3nnc(C4CCCCC4)n3N2C(C)=O)c1 | 81% |
| Cc1ccc(Cl)cc1NCc1nnc2n1CCCCC2 | 101% |
| COC(=O)c1ccccc1NC(=O)CSc1c2c(nc3ccc(Cl)cc13)CCCC2 | 86% |
| CCOC(=O)c1ccccc1NC(=O)N(C)CCc1c(C)nn(CC)c1C | 78% |
| COc1ccc2c(c1)CC(C(=O)Nc1ccc(Br)c(C)c1)CO2 (stereo unspecified) | 70% |
| COc1cccc(N2C(=O)C(CC(=O)Nc3ccc(F)cc3)N(CCC3=CCCCC3)C2=O)c1 (stereo unspecified) | 53% |
